Experimental data published in PubChem BioAssay.
Values joined by “and” are separate entries in the source; they are usually repeats but may differ in a detail not shown here. Identical values can stand only once. Some compounds were tested as several samples or in several runs, with calls that do not always agree. Active and inactive are the calls of the source. No stated cut-off is given here; in the data, active means inhibition above about 80%; inactive means the rest.

assay: growth inhibition, MDA-MB-436, cell-based, BGB or cisplatin combos, synergistic combos for chromothripsis tumors (AID 1671458); details: MDA-MB-436 breast carcinoma growth inhibition, drug combinations; measured here: cisplatin combination; at 5 µM; stronger effect = higher value;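 further: cells exposed for 96 hours; 0% = vehicle DMSO and 100% = killing by high DMSO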

Structure (SMILES) | inhibition
Cc1c(N)nc(C(CC(N)=O)NCC(N)C(N)=O)nc1C(=O)NC(C(=O)NC(C)C(O)C(C)C(=O)NC(C(=O)NCCc1nc(-c2nc(C(=O)NCCC[S+](C)C)cs2)cs1)C(C)O)C(O[C@@H]1O[C@@H](CO)[C@@H](O)[C@H](O)[C@@H]1O[C@H]1O[C@H](CO)[C@@H](O)[C@H](OC(N)=O)[C@@H]1O)c1cnc[nH]1 (some centres undefined) | 42.7% and 28.7%
O=c1[nH]c(=O)n(C2OC(CO)C(O)C2O)cc1F (centres undefined) | 86.1%
O=P(O)(NCCCl)NCCCl | -15.6%
CC1(C)C(C(=O)Nc2ccc(S(=O)(=O)c3ccc(NC(=O)C4C(C)(C)C4(C)C)cc3)cc2)C1(C)C | -26%
CCC1(O)C(=O)OCc2c1cc1n(c2=O)Cc2cc3ccccc3nc2-1 (centres undefined) | 82.3% and 82.8%
NC(Cc1ccc(N(CCCl)CCCl)cc1)C(=O)O (centres undefined) | 33.3%
COc1cc([C@@H]2c3cc4c(cc3[C@H](O)[C@H]3COC(=O)[C@H]23)OCO4)cc(OC)c1O | 70.8% and 69%
COc1cc(C2c3cc4c(cc3C(O)C3COC(=O)C23)OCO4)cc(OC)c1OC (centres undefined) | 74.9%

assay: UWB1.289_BRCA1 ovarian cancer growth, cell-based, BGB or cisplatin combinations (AID 1671459); details: UWB1.289 BRCA1 ovarian carcinoma, drug combinations, BGB combination, concentration series, at 5 µM, stronger effect = higher value

Structure (SMILES) | inhibition
Cc1c(N)nc(C(CC(N)=O)NCC(N)C(N)=O)nc1C(=O)NC(C(=O)NC(C)C(O)C(C)C(=O)NC(C(=O)NCCc1nc(-c2nc(C(=O)NCCC[S+](C)C)cs2)cs1)C(C)O)C(O[C@@H]1O[C@@H](CO)[C@@H](O)[C@H](O)[C@@H]1O[C@H]1O[C@H](CO)[C@@H](O)[C@H](OC(N)=O)[C@@H]1O)c1cnc[nH]1 (some centres undefined) | 33.2% and 41.4%
O=c1[nH]c(=O)n(C2OC(CO)C(O)C2O)cc1F (centres undefined) | 110%
O=P(O)(NCCCl)NCCCl | -1.33%
CC1(C)C(C(=O)Nc2ccc(S(=O)(=O)c3ccc(NC(=O)C4C(C)(C)C4(C)C)cc3)cc2)C1(C)C | 2.97%
CCC1(O)C(=O)OCc2c1cc1n(c2=O)Cc2cc3ccccc3nc2-1 (centres undefined) | 99.4% and 98.3%
NC(Cc1ccc(N(CCCl)CCCl)cc1)C(=O)O (centres undefined) | 31.5%
COc1cc([C@@H]2c3cc4c(cc3[C@H](O)[C@H]3COC(=O)[C@H]23)OCO4)cc(OC)c1O | 55.3% and 54.8%
COc1cc(C2c3cc4c(cc3C(O)C3COC(=O)C23)OCO4)cc(OC)c1OC (centres undefined) | 71.3%

same assay, conditions: UWB1.289 BRCA1 ovarian carcinoma, drug combinations, at 0.5 µM, stronger effect = higher value

Structure (SMILES) | inhibition
Cc1c(N)nc(C(CC(N)=O)NCC(N)C(N)=O)nc1C(=O)NC(C(=O)NC(C)C(O)C(C)C(=O)NC(C(=O)NCCc1nc(-c2nc(C(=O)NCCC[S+](C)C)cs2)cs1)C(C)O)C(O[C@@H]1O[C@@H](CO)[C@@H](O)[C@H](O)[C@@H]1O[C@H]1O[C@H](CO)[C@@H](O)[C@H](OC(N)=O)[C@@H]1O)c1cnc[nH]1 (some centres undefined) | 17% (inactive) and 31.1% (inactive)
O=c1[nH]c(=O)n(C2OC(CO)C(O)C2O)cc1F (centres undefined) | 40.6% (inactive)
O=P(O)(NCCCl)NCCCl | -15.6% (inactive)
CC1(C)C(C(=O)Nc2ccc(S(=O)(=O)c3ccc(NC(=O)C4C(C)(C)C4(C)C)cc3)cc2)C1(C)C | -24.5% (inactive)
CCC1(O)C(=O)OCc2c1cc1n(c2=O)Cc2cc3ccccc3nc2-1 (centres undefined) | 67.6% (inactive) and 90.7% (active)
NC(Cc1ccc(N(CCCl)CCCl)cc1)C(=O)O (centres undefined) | 4.15% (inactive)
COc1cc([C@@H]2c3cc4c(cc3[C@H](O)[C@H]3COC(=O)[C@H]23)OCO4)cc(OC)c1O | 51.6% (inactive) and 46.7% (inactive)
COc1cc(C2c3cc4c(cc3C(O)C3COC(=O)C23)OCO4)cc(OC)c1OC (centres undefined) | 57.4% (inactive)
